Results from the OligoGym collection.

Target: PGLYRP2
Assay: pooled miR-30 sensor sort-seq; sequence = guide strand
Conditions: shRNA
Further: reference of the scale not given here.

Sequence	sensor-assay potency score (higher = more potent)
TTCTCGTACGTCATGTCGGGCC	-0.387
TCGTACACGTAGCCGTCCGAGC	-1.66
TCTGGGTCTGGGAACCTCGGAG	-0.74
TTTTGTAGCATCTGGAGTGTTG	-0.0388
TTAACAGAGATGCCTTGGGGTC	-1.41
ATCTCTTAGAGACACTCCTGGC	-0.911
TTCTGCCGTCGGAAGTTGCTGC	-0.417
TTGGACATCTGGACAGCCTTTT	-0.831
TAGCAATCCGAGTAGGATCCAG	-0.509
TAGTCTCCAAGGATGACCCCAT	-0.15

Target: PGR
Assay: as above
Conditions: shRNA

Sequence	sensor-assay potency score (higher = more potent)
TTGACTTCGTAGCCCTTCCAAA	-1.29
TAAGTTGATAGAAACGCTGTGA	0.39
TAGTTGATTAAGACTTGTCAGC	-0.703
TTCTTGGCTAACTTGAAGCTTG	-0.748
TTGAAGCTTGACAAACTCCTGT	0.608
TTCGTCTTCCAGCAGCTGCCGA	-0.877
TTGTTTGACAAGATCATGCAAG	-0.044
TTGTGTTGTCATGTCCTGCATA	-0.728
TAACTTCAGACATCATTTCTGG	-0.00174
TGTAAGTTGATAGAAACGCTGT	0.269
TTGATTAAGACTTGTCAGCAAA	-0.954
TCAACTGTATGTCTTGACCTGG	-0.016

Target: PHACTR4
Assay: as above
Conditions: shRNA

Sequence	sensor-assay potency score (higher = more potent)
TTAGGTTGCAATATATTGCGTT	0.996
TTCCAGTTGAGCCTAGTCGTTT	-1.14
TTGACTGAGCTTTCTAGTGAGC	-0.776
TTCCTTTTTCTGATCTTCCTGC	0.429
TTCTTTAACATGGCATCGCTTG	-0.642
TTTCGCATAGATATTTTCCGTT	-0.285
TTCATGAACCTCCATCTCGGAG	-1.12
TTTGATAACAATGTACCACTGT	0.882
TTCATCTTCTTCATCTCGGTAC	0.467
TCTTGAAGTACAATACACCAGG	-0.827
TTAAACCTCAGAATCTTCCTGG	0.724
TTGATAACAATGTACCACTGTT	-0.00481

Target: PHF15
Assay: as above
Conditions: shRNA

Sequence	sensor-assay potency score (higher = more potent)
TGTCGCATGACTGTCAGTGGTG	-0.605
TTGACCTCATCGTTGTCTGCTA	-0.147
ATCTCGTCCAAGTCATAGCGGC	-1.39
TTCAATAAGTTTCATCTGCAGG	-0.499
TACATCTGAGTCGCTCATCTCC	-0.519
